Shown are actives, neighbours in structure and some others; about 2.4% of the full set was active somewhere.
aSyn yeast inh: qHTS of alpha-syn Inhibitors; Potency, µM (top dose mostly 46.1 µM), without a hit: at the top dose growth rescue (activation), usual class: activators; 370,000 compounds, 0.14% hits; Yeast expressing alpha-synuclein, growth rescue, BacTiter-Glo, 24 h; AID 652106, 2013; further: % of control where 0% means no effect; nearly all actives have a fitted effect of over 65% in size
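Rescue of yeast growth: cells expressing toxic alpha-synuclein, induced in galactose at OD600 0.02, incubated with compound 24 h at 30 C. ATP luminescence quantified growth; inhibitors of toxicity appear as activators.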
TDP43 rescue: qHTS of TDP-43 Inhibitors | TDP-43 expressing yeast growth rescue, BacTiter-Glo, 24 h | Potency, µM (series often up to 46.1 µM), inactives show at the highest dose growth rescue (activation), hits mostly activators | 410,000 compounds, 1.8% hits; further: % of control where 0% means no effect; nearly all actives have a fitted effect of over 50% in size
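Cell-based yeast growth screen: TDP-43 expression induced in galactose, inoculum OD600=0.02 after raffinose pregrowth to mid-log. Read-out BacTiter-Glo luminescence at 24 hr, 30 deg C; inhibition of toxicity seen as signal increase.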
FUS suppressor: qHTS for Suppressors of FUS Proteinopathy: Primary screen using FUS-linked yeast assay; S. cerevisiae FUS-expressing, growth rescue, OD600, 24 h; Potency, µM (doses to about 76.6 µM), hits mostly activators; 390,000 compounds, 0.24% hits;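 further: plate controls were DMSO vehicle for no effect and reference control for full effect; nearly all actives have a fitted effect of over 55% in size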
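Cultures pregrown in 2.5% raffinose medium are shifted to minimal medium containing 2% galactose to express toxic FUS. Compounds are tested at several concentrations. After 24hr at 30C, growth is quantified at 600 nm absorbance.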
Mito fusion act: qHTS Assay for Small Molecule Inhibitors of Mitochondrial Division or Activators of Mitochondrial Fusion | AID 485298, 2010 | S. cerevisiae fusion-defective mutant growth rescue, CellTiterGlo 48 h | 320,000 compounds, 0.23% hits | Potency, µM (highest dose often 46.1 µM), for inactives: top-dose growth rescue (activation), usual class: activators; further: % of control where 0% means no effect; nearly all actives have a fitted effect of over 45% in size
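S. cerevisiae fusion-defective temperature-sensitive mutants (e.g. fzo1-1, mgm1-5) grown 48 h at 37C in YPEG (ethanol/glycerol non-fermentable) medium with 23 nl compound per well; growth rescue read as CellTiterGlo luminescence.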
Abeta yeast res: qHTS for compounds that reverse cellular toxicity of Amyloid beta (A-beta) peptide in yeast: Primary Screen. AID 1347071, 2019. 410,000 compounds, 0.063% hits. Potency, µM (series often up to 46.1 µM), actives largely listed as activators. yeast expressing A-beta42, growth rescue, OD600, 48 h; response scale: 0% DMSO, 100% iron-clioquinol control; further: nearly all actives have a fitted effect of over 55% in size
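Yeast A-beta toxicity model in growth medium with pinned compounds, 48 h at 30 C; growth read as absorbance at 600 nm. Normalized to FeCl3/clioquinol equimolar mix (positive) and DMSO (negative).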
A-T KAP1 phos: qHTS Assay for Identifying a Potential Treatment of Ataxia-Telangiectasia. F2112 A-T fibroblasts, KAP-1 phosphorylation AlphaLISA; neocarzinostatin DNA damage 30 min before lysis. Potency, µM (top dose mostly 57.5 µM), without a hit: at the top dose activation, hits mostly activators. 320,000 compounds, 0.19% hits. AID 485349, 2010; further: % of control where 0% means no effect; nearly all actives have a fitted effect of over 45% in size
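ATM-like activity read as KAP-1 phosphorylation via AlphaLISA donor/acceptor antibody pairs after lysis and 6 hr at 25C. Cells were ATM-null patient fibroblasts (F2112, hTERT), dosed 60 min, then exposed to the DSB inducer NCS for 30 min.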
* hit, by the source's call; i = inactive; ? = inconclusive; nt = no result shown; [ ] = another dose, or the depositor's remark. The call rests on the fitted dose curve; in most records, active means well fitted curve in the direction sought with a large enough effect; inconclusive means small, poorly fitted or top-dose-only effect, or another doubt; inactive means no such curve, though single readings can be large; an effect the other way counts as inactive or inconclusive. Potency means the concentration at half of the fitted maximal effect.

SMILES	aSyn yeast inh	TDP43 rescue	FUS suppressor	Mito fusion act	Abeta yeast res	A-T KAP1 phos
O=C(CC1N=C2c3ccccc3N=C(SCc3ccc(Cl)cc3)N2C1=O)NCCc1ccccc1 (stereo not drawn)	nt	0%	?	nt	i	nt
Cc1cccc(-n2ncc3c(NNC(=O)c4ccccc4Cl)ncnc32)c1	nt	?	i	nt	i	nt
CCC(C)n1c(=N)c(C(=O)NCc2ccccc2)cc2c(=O)n3cc(C)ccc3nc21 (stereo not drawn)	nt	1%	i	nt	i	nt
O=C(/C=C/c1ccccc1)CC(O)(c1ccccc1)C(F)(F)F (stereo not drawn)	?	13µM*	i	-10%	i	9%
CCS(=O)(=O)NCCc1csc(-c2ccccc2)n1	-2%	-7%	i	-3%	i	3%
COc1cccc(-c2cc3nc(-c4ccccc4)cc(N4CCC5(CC4)OCCO5)n3n2)c1	-16%	16µM*	i	6%	i	33%
O=C(Nc1ccc(OC(=O)c2ccco2)cc1)c1ccco1	-36%	-7%	i	-1%	i	2%
CC(C)[C@H](NC(=O)[C@@H]1CCCN1)C(=O)N1CCC2CCN(S(=O)(=O)c3ccccc3)CC21 (stereo partly drawn)	nt	nt	i	nt	nt	nt
CC(C)c1ccc(NC(=O)C(c2ccccc2)N2CC(=O)Nc3ccccc32)cc1 (stereo not drawn)	1%	-8%	i	-1%	i	35µM*
Nc1c2c(=O)oc(-c3ccccc3)cc2nn1-c1ccccc1	25%	14µM*	i	10%	i	-6%
CCOC(=O)N1CCc2c(sc3c2c(=O)n(Cc2ccccc2)c(=O)n3Cc2cccc(Cl)c2)C1	nt	9%	i	nt	i	nt
O=C(COc1ccccc1)Nc1sc2c(c1C(=O)Nc1ccccc1)CCCCC2	nt	7%	i	nt	i	nt
O=C(NCC1CCN(Cc2ccccc2Cl)CC1)c1cc2ccc3cccnc3c2[nH]1	nt	0%	i	nt	i	nt
CCOc1ccccc1C(=O)Nc1cc2c(cc1N1CCCCC1)n(C)c(=O)n2C	nt	32µM*	i	nt	i	nt
O=C(N/N=C/c1ccc(OCc2ccccc2)cc1)c1cc[n+](Cc2ccccc2)cc1	2%	20µM*	i	-3%	i	3%
COc1ccc(S(=O)(=O)N(C)C[C@H]2Oc3ccc(NS(=O)(=O)c4ccc(F)cc4)cc3C(=O)N([C@H](C)CO)C[C@@H]2C)cc1	2%	28%	32µM*	nt	i	3%
O=C(NCc1ccncc1)c1ccccc1Nc1ccc(SC(F)F)cc1	23%	?	i	-1%	i	2%
CCN(CC)S(=O)(=O)c1ccc2c(c1)nc(CN(C)C(=O)Nc1cccc(Cl)c1)n2C	nt	-16%	i	nt	i	nt
CCOC(=O)CC(=O)CSc1nc2c(cc1C#N)CCCCCC2	-3%	18%	11µM*	4%	i	3%
COC(=O)[C@@H]1C[C@@]2(O)[C@@H](O)[C@@H](O)[C@@H](O)C[C@H]2N1Cc1ccc(Cl)cc1	2%	2%	i	-1%	i	40µM*
COc1ccc(S(=O)(=O)NCCc2csc(-c3ccc(F)cc3)n2)cc1F	nt	18µM*	i	nt	i	nt
O=C(Oc1ccc2ccc(O)cc2c1)C1CCCCC1	-4%	22µM*	i	9%	i	-3%
NC(=O)Nc1ccc(Nc2ccccc2)cc1	-2%	22%	i	3%	i	-3%
COC(=O)c1ccc(OC)c(Cn2c(=O)n(-c3ccc(C)cc3)c(=O)c3c2cnn3C)c1	nt	11%	i	nt	i	nt
CC1(C)CCC(c2ccc(Cl)cc2)=C(CN2CCN(c3ccc(C(=O)NS(=O)(=O)c4ccc(N[C@H](CCN5CCOCC5)CSc5ccccc5)c(S(=O)(=O)C(F)(F)F)c4)cc3)CC2)C1	-6%	nt	nt	nt	nt	nt
SMILES	aSyn yeast inh	TDP43 rescue	FUS suppressor	Mito fusion act	Abeta yeast res	A-T KAP1 phos
C#CCOC(=O)Nc1cccn(Cc2c(Cl)cccc2Cl)c1=O	-8%	11µM*	i	-2%	i	-5%
Clc1ccc(C(c2ccccc2Cl)C(Cl)Cl)cc1 (stereo not drawn)	1%	23%	i	?	i	28µM*
CC(=O)Oc1ccc2c(=O)oc(-c3ccccc3C)nc2c1	-1%	14µM*	i	1%	i	-3%
CCCC(=O)N1CCN(c2nc3ccc(CC)cc3s2)CC1	3%	?	i	0%	i	17%
COc1ccc(CCNC(=O)CCc2c(C)nc3c4c(C)cc(C)nc4nn3c2C)cc1OC	nt	15%	i	nt	i	nt
Cc1cccc2sc(N(Cc3cccnc3)C(=O)COc3ccccc3)nc12	nt	11µM*	i	nt	i	nt
O=C(NCc1ccco1)c1cc([N+](=O)[O-])ccc1N1CCCCC1	0%	14µM*	i	2%	i	nt
O=C(CSc1nnc(-c2ccncc2)n1-c1ccccc1)Nc1cccc2ccccc12	nt	nt	i	nt	nt	nt
C[C@H]1[C@@H](NS(=O)(=O)c2ccccc2[N+](=O)[O-])CC[C@@]23CCCN2C(=O)CCC[C@@H]13	nt	nt	i	nt	nt	nt
COc1ccc(C2C(C(=O)Nc3cc(OC)c(OC)c(OC)c3)CCC(=O)N2c2ccc(OC)cc2)cc1 (stereo not drawn)	nt	nt	i	nt	nt	nt
CN(C1=C(N2CCOCC2)C(=O)c2ccccc2C1=O)c1ccccc1	-33%	11µM*	nt	9%	i	-15%
Nc1nc(N)c2c(Oc3ccc(F)cc3)cccc2n1	8%	nt	nt	nt	nt	nt
Clc1ccc(-c2csc(N/N=C/c3cccnc3)n2)c(Cl)c1	-1%	13µM*	?	20%	i	-11%
O=C(CCCC(=O)c1ccccc1)Nc1ccc(F)cc1	-8%	5.6µM*	i	5%	i	1%
C/C(=C\c1ccccc1)C(=O)Nc1nccs1	-13%	11µM*	i	?	i	-4%
CCOC(=O)C(c1ccccc1)N1CCN(c2ccc(OC)cc2)CC1 (stereo not drawn)	5%	-1%	i	-15%	i	-12%
O=C(COc1ccc(Br)cc1)N1CCN(c2ccc([N+](=O)[O-])c(N3CCCCC3)c2)CC1	11%	8.9µM*	i	30%	i	-1%
O=C(c1ccc(Cl)cc1)N1CCC(C(=O)N2CCCc3ccccc32)CC1	-2%	14µM*	nt	-2%	i	13%
O=C(O)Cc1ccc(NC(=S)Nc2ccc(Br)cc2Cl)cc1	12%	35µM*	i	0%	i	-23%
N#C[C@@H]1N[C@H](CO)[C@@H]1c1ccccc1	nt	nt	i	nt	nt	nt
CCOC(=O)c1sc(=S)n(-c2cc(OC)ccc2OC)c1N	-52%	-6%	i	-9%	i	6%
Cc1cccc(NC(c2ccc(O)cc2)c2ccc3ccc(C)nc3c2O)n1 (stereo not drawn)	-4%	-22%	16µM*	-2%	i	0%

Source: PubChem (National Center for Advancing Translational Sciences (NCATS))
